Source: PubChem
NCOA2 inhibitor: inhibition of GAL4-SRC2 driven luciferase reporter, primary screen, SRC2 inhibitor project, cell-based, luminescence; Nuclear receptor coactivator 2 (Homo sapiens), Q15596; HEK293 GAL4-SRC2 luciferase reporter; inhibition, % at 9 µM; 0.17% of 370,000 active; AID 651957, 2012;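 active = inhibition above the mean inhibition of all tested compounds plus 3 SD, set per campaign, cut at about 52% in these data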;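 note: 0% = DMSO treated cells and 100% = cells given Gossypol at 36 µM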
COUP-TFII inh: NR2F2 transcriptional activity inhibitors, primary screen, cell-based, luciferase reporter, HEK293T, luminescence; COUP transcription factor 2 (Homo sapiens), P24468; HEK293T NGFI-A luciferase reporter; inhibition, % at 8.6 µM; 0.7% of 370,000 active; AID 686940, 2013;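 active = inhibition above a per-plate cutoff, mean inhibition of test wells between control levels plus 3 SD, cut at about 38% in these data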;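 note: cells cotransfected with COUP-TFII expression vector driving the NGFI-A reporter; 0% = median of COUP-TF2 test wells and 100% = reporter-only cells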
NCOA3 inh: SRC3 coactivator transcriptional activity inhibitors, primary screen, cell-based, luminescence; AID 588352, 2011; Nuclear receptor coactivator 3 (Homo sapiens), Q9Y6Q9; HEK293 GAL4-SRC3 luciferase reporter; 0.17% of 360,000 active; inhibition, % at 3.6 µM;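 active = inhibition above a per-campaign cutoff, the mean of all compounds plus 3 SD, cut at about 60% in these data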;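 note: 0% = DMSO-treated cells and 100% = gossypol-treated cells at 36 µM; higher means less SRC3-driven luciferase light from the GAL4 reporter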
NR5A2 inv ag: LRH-1 (NR5A2) inverse agonists, primary screen, cell-based, luminescence, HEK293T, StAR-luciferase reporter; LRH-1 transfected, 24 h; inhibition, % at 3.6 µM; 0.13% of 360,000 active; AID 602396, 2012; Nuclear receptor subfamily 5 group A member 2 (Homo sapiens), O00482;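 active = inhibition above the mean inhibition of all tested compounds plus 3 SD, cut at about 73% in these data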;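 note: 0% = DMSO wells and 100% = reporter-only cells lacking LRH-1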
Gli-Sufu antag: Gli-Sufu pathway antagonists, primary screen, luciferase luminescence, Sufu-KO-LIGHT cells, uHTS; Sufu-KO-LIGHT fibroblasts, Gli luciferase reporter luminescence; inhibition, % at 5 µM; 0.74% of 340,000 active; AID 588413, 2011;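 active = inhibition above about 55%, limit read from the data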;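 note: 0% = DMSO-treated cells and 100% = wells with medium but no cells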
NCOA1 inh: SRC1 coactivator transcriptional activity inhibitors, primary screen, cell-based, luminescence. inhibition, % at 3.6 µM. Nuclear receptor coactivator 1 (Homo sapiens), Q15788. HEK293 GAL4-SRC1 luciferase reporter. 0.12% of 360,000 active;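 active = inhibition above the campaign mean plus 3 SD, with each screening campaign given its own cutoff, cut at about 60% in these data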;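 note: 0% = DMSO treated cells and 100% = gossypol at 36 µM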
Gli antag conf: Gli-SUFU pathway antagonists, confirmation, single concentration, luciferase luminescence, Sufu-KO-LIGHT cells | shares compounds with Gli-Sufu antag | 40% of 2,500 active | inhibition, % at 5 µM | Gli luciferase reporter;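 active = mean inhibition at 5 µM reaching about 45%, limit read from the data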;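 note: plate controls were DMSO-treated cells for no effect and wells lacking cells for full effect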
Gli cytotox: cytotoxicity in Sufu-KO-LIGHT cells, confirmation, cytotoxicity control for Gli-SUFU antagonist project, cell-based, ATP luminescence, single concentration; 32% of 2,500 active; AID 651994, 2013; cytotoxicity, % at 5 µM; shares compounds with Gli-Sufu antag;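 active = mean cytotoxicity at 5 µM above about 25%, limit read from the data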;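 note: cells exposed to compound overnight for roughly 16 to 18 hours; plate controls were DMSO wells with cells for no effect and medium without cells for full effect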
Wnt3a cs: Wnt3a reporter signal inhibition, confirmation, counter-screen for Gli-SUFU antagonist project, Wnt-LIGHT cells, luminescence, single concentration | shares compounds with Gli-Sufu antag | Wnt3a-driven luciferase reporter | inhibition, % at 6.25 µM | 20% of 2,500 active;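 active = mean inhibition above about 25%, limit read from the data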
* = called active by the depositor; . = no result shown. Most compounds without a hit are left out; they make up all but 1.3% or so of the library.

SMILES | NCOA2 inhibitor | COUP-TFII inh | NCOA3 inh | NR5A2 inv ag | Gli-Sufu antag | NCOA1 inh | Gli antag conf | Gli cytotox | Wnt3a cs
COc1ccc(C2O[C@@H](C)[C@@H]3C(=O)N4CCc5c([nH]c6ccccc56)[C@@H]4C[C@@H]3N2C)cc1 (stereo partly drawn) | -10 | 1 | . | . | . | . | . | . | .
CCOC(=O)c1cccc(NC(=O)CN(C)S(=O)(=O)c2ccc(Br)s2)c1 | -7 | -4 | . | . | . | . | . | . | .
COc1ccc(CNC(=O)CSc2ncn[nH]2)cc1 | 0 | 6 | 9 | -7 | 87* | 2 | 27 | 4 | -1
COc1ccc(-n2c(COc3ccc(Cl)cc3)nnc2SCC(=O)Nc2ccc(Oc3ccccc3)cc2)cc1 | -35 | -2 | . | . | . | . | . | . | .
COC(=O)c1cc2c(c3c4cc(C)ccc4n(S(=O)(=O)c4ccc(OC)cc4)c13)C(=O)N(Cc1ccccc1OC)C2 | -11 | -9 | . | . | . | . | . | . | .
Cc1cccc(NS(=O)(=O)c2ccc(C)c(NS(=O)(=O)c3cccs3)c2)c1 | -15 | -25 | -2 | 4 | 96* | -22 | 14 | 12 | -11
CC(C)C[C@H]1CN=C(N(C)C)N1CCCCc1ccccc1 | 2 | -2 | 18 | 15 | 61* | 11 | 62* | 24 | 23
CCCCc1nnc(NC(=O)CSCc2cc(=O)n3c(C)csc3n2)s1 | 0 | 9 | 11 | -2 | -3 | 12 | . | . | .
C=C(C)CSc1nc2sc3c(c2c(=O)n1C1CCCCC1)CCN(C)C3 | -2 | -6 | 7 | 3 | 58* | -110 | 47* | 25* | -7
O=C(c1cc(-c2ccco2)nc2ccccc12)N1CCN(c2ccc(F)cc2)CC1 | 13 | -2 | -38 | -8 | 64* | -16 | 21 | 34* | -42
COc1cc(NC(=O)c2cc3ccccc3cc2O)c(OC)cc1Cl | 15 | 31 | -12 | 23 | 26 | -29 | . | . | .
Cc1ccc(NS(=O)(=O)c2ccc(-c3ccc(=O)[nH]n3)o2)cc1N(C)C | 5 | -16 | 0 | 24 | -14 | 5 | . | . | .
O=C(CSc1nnc(-c2ccc(Cl)cc2)n1C1CCCCC1)NN=Cc1c(O)ccc2ccccc12 | 23 | 9 | . | . | . | . | . | . | .
Cc1cc(C)cc(NC(=S)NC(=O)Cc2ccccc2)c1 | -15 | 8 | 12 | 17 | 60* | 8 | 12 | 23 | 0
O=C(CN1CCCC1)N/N=C/c1c(O)ccc2ccccc12 | 24 | -26 | 6 | 27 | 55 | 19 | 66* | 37* | 60*
CN(C)CCn1c2ccccc2c2nc3ccc([N+](=O)[O-])cc3cc21 | -33 | -33 | 0 | 19 | 52 | 6 | 40 | 10 | -162
CSCCC(NC(=O)c1cccc(S(=O)(=O)N2CCOCC2)c1)C(=O)Nc1ccc(F)cc1 (stereo not drawn) | 17 | -2 | -31 | 2 | 68* | 1 | 17 | 3 | -19
COC(=O)c1cc2c(c3c4ccccc4n(S(=O)(=O)c4ccccc4)c13)C(=O)N(C)C2 | 18 | -8 | . | . | . | . | . | . | .
c1ccc(-c2csc3nnc(SCc4ccc5c(c4)OCO5)n23)cc1 | 2 | 26 | 11 | 20 | 52 | 13 | 10 | 6 | 5
CCc1noc(C)c1C(=O)N1CCN(CC(=O)OC)CC1 | -11 | -14 | . | . | . | . | . | . | .
CC(CC(=O)Nc1ccc(-c2ccno2)cc1)n1cccn1 (stereo not drawn) | -1 | 1 | -8 | -27 | -15 | -73 | . | . | .
COCCN(C(=O)CSc1nnc(-c2ccccc2F)n1N)c1c(N)n(Cc2ccccc2)c(=O)[nH]c1=O | -8 | 19 | 12 | 11 | 54 | -3 | 13 | 22 | -14
CCCN(CCC)CCNC(=O)c1cc2c(=O)n(C)c3ccccc3c2n1C | -28 | -8 | 12 | -24 | 63* | -9 | 38 | 8 | -71
N#Cc1c(C(F)(F)F)cc(-c2ccccc2)nc1SCC(=O)Nc1sc2c(c1C#N)CCC2 | -9 | 10 | 1 | 2 | 68* | 4 | 76* | 10 | 54*
CC(C)(C)NC(=O)C(=O)NNC(=O)c1ccccc1 | -26 | -6 | 7 | -11 | 12 | -11 | . | . | .
SMILES | NCOA2 inhibitor | COUP-TFII inh | NCOA3 inh | NR5A2 inv ag | Gli-Sufu antag | NCOA1 inh | Gli antag conf | Gli cytotox | Wnt3a cs
CCOC(=O)C1=CC[C@@H](c2ccccc2)C(C#N)(C#N)[C@H]1/C=C/c1ccccc1 | 9 | 4 | . | . | . | . | . | . | .
CCOc1ccc2nc(N3CCCC(C(=O)NCCCN4CC(C)CC(C)C4)C3)sc2c1 (stereo not drawn) | 16 | -13 | -17 | -26 | 20 | -19 | . | . | .
COc1cccc(/C=N/Nc2ccc(S(=O)(=O)O)cc2)c1O | 6 | -13 | -6 | -4 | -9 | 8 | . | . | .
CC(C)=CCC/C(C)=C/CNC(=O)C[C@H]1C[C@H](C(=O)N2CCOCC2)[C@@]2(C)c3[nH]c4cc(CCC(=O)N(C)C)ccc4c3CCN2C1=O | -10 | 13 | -52 | 0 | 58* | 3 | 66* | 19 | -6
CCOC(=O)c1cc(NC(=O)COc2ccc([N+](=O)[O-])cc2)cc(C(=O)OCC)c1 | -4 | 9 | 12 | -9 | 63* | -5 | 25 | 2 | -25
O=S(=O)(c1ccc2c(c1)C(=NO)c1cc(S(=O)(=O)N3CCCCC3)ccc1-2)N1CCCCC1 | -22 | 7 | 6 | 14 | 95* | -1 | 93* | 71* | 104*
Cc1ccc(S(=O)(=O)N2CCCC2C(=O)N2CCN(c3ccccc3)CC2)cc1C (stereo not drawn) | -12 | 9 | . | . | . | . | . | . | .
O=C(NCCOC(=O)c1ccc(C(=O)OCCNC(=O)c2ccccc2)o1)c1ccccc1 | -9 | -4 | 9 | 10 | 54 | -8 | 13 | 5 | 4
Cc1ccc2nc(SCC(=O)Nc3cc(C(F)(F)F)ccc3N3CCOCC3)[nH]c2c1 | 30 | -29 | 1 | 40 | -3 | 3 | . | . | .
CCCCC(=O)NC(c1ccc(N(CC)CC)cc1)c1ccc2cccnc2c1O (stereo not drawn) | 11 | 14 | 17 | 4 | 93* | 38 | 88* | 44* | 92*
CCCCCCCCN1C(=O)[C@@H](CC(=O)N2CCCC2)C[C@@]2(C(=O)OC)C1=C[C@H](C1CCCC1)O[C@@H]2C | -1 | 4 | . | . | . | . | . | . | .
